Hit rate of the full screen: of about 68,000 compounds, about 2,700 (4%) showed an effect of 50% or more. Only a selection was taken, and strong results are over-represented in it overall.
test system: Plasmodium berghei; assay: Screen against P. berghei liver stage (PbLuc), transformed with Luciferase, at 2uM; assay type: functional, HepG2; conditions: tested at 2 uM

Compared with `Cc1nccn1-c1ccc(NC(=O)C2CCCN2Cc2ccoc2)cc1` (configuration not stated), `Cc1nccn1-c1ccc(NC(=O)C2CCCN2Cc2c[nH]cn2)cc1` (configuration not stated) is higher in INHIBITION: 29.13% for the first, 31.51% for the second.

Compared with `Cc1nccn1-c1ccc(NC(=O)C2CCCN2CC2CC2)cc1` (configuration not stated), `Cn1ccnc1CNC1CCCN(Cc2noc(C3CC3)n2)C1` (configuration not stated) is lower in INHIBITION: 69.67% for the first, 50.32% for the second.

Going from `COCCCN1CCN(c2ncnc3nc(C)cc(C)c23)CC1` to `Cc1noc(C)c1CCC(=O)N1CCN(CCn2cccn2)CC1`, the INHIBITION falls from 19.27% to 2.18%.

First: O=C(CCc1n[nH]c2c1CCCC2)N1C[C@H]2CC[C@@H](C1)N(CC1CC1)C2
Second: c1cnn(CC2CCCCN2Cc2noc(C3CC3)n2)c1 (configuration not stated)
The INHIBITION of the first is higher: 35.94% for the first, -10.47% for the second.

First: Nc1cc(N2CCCC(COc3ccc(F)cc3)C2)ncn1 (configuration not stated)
Second: Nc1cc(N2CCCC(COc3ccc(F)cc3)C2)nc(N)n1 (configuration not stated)
The INHIBITION of the first is higher: 42.11% for the first, 17.48% for the second.

First: Cc1nc(N)cc(N2CCCC(COc3cccc(F)c3)C2)n1 (configuration not stated)
Second: Cc1nc(CN2CCCC(NCc3cccc4ccccc34)C2)no1 (configuration not stated)
The INHIBITION of the first is higher: 59.8% for the first, 29.54% for the second.

Compared with `N#Cc1cccnc1NCc1cccc(C(=O)NCC2CCCCO2)c1` (configuration not stated), `Nc1ncccc1C(=O)NCc1cccc(Br)c1` is lower in INHIBITION: 27.85% for the first, -3.16% for the second.

Compared with `N#Cc1cccnc1NCCc1cc(F)cc2c1OCOC2`, `Cc1nc(CN2CCCC(NCCc3ccccc3Cl)C2)no1` (configuration not stated) is higher in INHIBITION: 4.68% for the first, 56.67% for the second.

First: COc1ccc2c(c1)CCCC2CC(=O)O (configuration not stated)
Second: COc1ccc2c(c1)CCCC2CC(=O)NCC(=O)O (configuration not stated)
The INHIBITION of the first is lower: -36.72% for the first, -35.22% for the second.

Compared with `COc1ccc2c(c1)CCCC2CC(=O)NCC(C)(C)C(=O)O` (configuration not stated), `CCC(=O)Nc1cccc(C(=O)NCCC2=CSC3=NCCCN23)c1` is lower in INHIBITION: 53.98% for the first, -17.86% for the second.

Going from `CC1CN(CC(=O)Nc2nncs2)CCN1Cc1nccn1C` (configuration not stated) to `Cn1ccnc1CC1CCCN(Cc2noc(C3CC3)n2)C1` (configuration not stated), the INHIBITION rises from -11.91% to 11.24%.

Compared with `CCS(=O)(=O)c1ncc(CN(C)C)n1Cc1ccccc1`, `Cc1nc(CN2CCCC(NCCCc3ccccc3)C2)no1` (configuration not stated) is lower in INHIBITION: -2.93% for the first, -6.4% for the second.

Going from `O=c1oc(-c2cccs2)nn1CC(O)c1ccc(F)cc1` (configuration not stated) to `O=c1oc(-c2cccs2)nn1CC(O)c1ccccc1` (configuration not stated), the INHIBITION rises from 29.61% to 60.95%.

Compared with `CC(=O)c1cccc(NC(=O)Cn2cnc(-c3cccs3)cc2=O)c1`, `CC(=O)c1cccc(NC(=O)Cn2cnc(-c3ccccc3)cc2=O)c1` is lower in INHIBITION: 50.7% for the first, 3.11% for the second.

Going from `CC(=O)c1cccc(NC(=O)CCn2nc(-c3cccs3)oc2=O)c1` to `CC(=O)c1cccc(NC(=O)Cn2nc(-c3cccs3)oc2=O)c1`, the INHIBITION rises from 15.28% to 51.94%.

Compared with `O=C(Cn1cnc(-c2cccs2)cc1=O)Nc1cccnc1`, `CNC(=O)c1cccc(NC(=O)Cn2nc(-c3cccs3)oc2=O)c1` is higher in INHIBITION: -8.7% for the first, 17.39% for the second.

Going from `O=c1oc(-c2cccs2)nn1CC(O)c1ccccc1F` (configuration not stated) to `c1csc(-c2nc(CNCCn3cccn3)cs2)c1`, the INHIBITION falls from 34.89% to 4.18%.

First: Cc1occc1C(=O)N1CCC2(CC1)C(c1cnn(C)c1)CC(=O)N2C (configuration not stated)
Second: COc1cc(N2CCC3(CCCN3Cc3cnn(C)c3)CC2)ncn1
The INHIBITION of the first is lower: -41.72% for the first, 30.09% for the second.

Going from `Cc1cccc2c1OCCCC2NCc1nccn1Cc1ccccc1` (configuration not stated) to `Fc1ccccc1-c1cccc(C2CCCN(C3CCOCC3)C2)n1` (configuration not stated), the INHIBITION rises from 21.72% to 25.4%.

Compared with `COc1cc(N2C[C@@H]3COC[C@]3(C(=O)NCc3ccccn3)C2)ncn1`, `Fc1cnc(N2C[C@H]3CCC[C@@]3(COc3ccccn3)C2)nc1` is lower in INHIBITION: -23.31% for the first, -27.16% for the second.

Compared with `O=C(NCCc1cccs1)[C@]12COC[C@H]1CN(C1CCOCC1)C2`, `O=C([C@H]1C[C@H]2OCC[C@H]2N(C(=O)c2ccccn2)C1)N1CCCCO1` is higher in INHIBITION: 17.24% for the first, 62.1% for the second.

First: Cc1ccc(-c2cc(CN3CCc4cnc(C)nc4C3)on2)cc1
Second: CCc1nc(CN2CCCC(NCc3cc(C)no3)C2)no1 (configuration not stated)
The INHIBITION of the first is lower: -34.82% for the first, -2.1% for the second.

Going from `O=C([C@H]1C[C@H]2OCC[C@H]2N(C(=O)c2cnccn2)C1)N1CCCCO1` to `O=C([C@H]1C[C@H]2OCC[C@H]2N(C(=O)c2ccncc2)C1)N1CCCCO1`, the INHIBITION falls from -1.69% to -34.26%.

Compared with `O=C(c1ccc(Br)o1)N1CCN(Cc2ccc(F)cc2)CC1`, `CC(C)c1ccc(CN2CCC3(CCCN(c4nncs4)C3)C2)cc1` (configuration not stated) is lower in INHIBITION: 10.22% for the first, 5.52% for the second.

Compared with `CC(C)NC(=O)Nc1ccc(CNCc2cccc(C#N)c2)cc1`, `O=C(CN(C1=NCCCCC1)c1ccc(Cl)cc1)c1ccccc1` is higher in INHIBITION: -68.26% for the first, -65.06% for the second.

First: Cn1cc(CNC2CCCN(Cc3noc(C4CC4)n3)C2)cn1 (configuration not stated)
Second: Cc1ncc(CNC2CCCN(Cc3noc(C4CC4)n3)C2)s1 (configuration not stated)
The INHIBITION of the first is lower: 2.08% for the first, 18.46% for the second.

Compared with `CCc1nc(CN2CCCC(NCc3nc(C)c(C)o3)C2)no1` (configuration not stated), `CCc1nc(CN2CCCC(NCc3cnc(C)s3)C2)no1` (configuration not stated) is higher in INHIBITION: 36.73% for the first, 77.57% for the second.

Going from `Cc1cc(CNC2CCCN(Cc3noc(C4CC4)n3)C2)on1` (configuration not stated) to `Cc1ccc(CNC2CCCN(Cc3noc(C4CC4)n3)C2)s1` (configuration not stated), the INHIBITION rises from 7.01% to 54.29%.

Going from `Cc1oc(C(=O)O)cc1S(=O)(=O)Nc1cccc(-c2nccs2)c1` to `COc1ccc2cc(NC(=O)CCNc3nc(C)cc(C)n3)cnc2c1`, the INHIBITION falls from 15.39% to -6.83%.

Going from `CC(NC(=O)COCC(F)(F)F)c1nnc2n1CCCCC2` (configuration not stated) to `Cc1nc(CN2CCCC(NCc3ccsc3)C2)no1` (configuration not stated), the INHIBITION rises from 15.08% to 20.28%.

Compared with `Cc1ccsc1CNC1CCCN(Cc2noc(C3CC3)n2)C1` (configuration not stated), `Cc1nc(CN2CCCC(NCc3sccc3C)C2)no1` (configuration not stated) is higher in INHIBITION: 17.59% for the first, 51.94% for the second.

Compared with `c1ncn(CC2CCCN(Cc3noc(C4CC4)n3)C2)n1` (configuration not stated), `c1ncn(CCNC2CCCN(Cc3noc(C4CC4)n3)C2)n1` (configuration not stated) is higher in INHIBITION: 29.54% for the first, 54.29% for the second.

Going from `Cc1nc(CN2CCCC2Cn2cncn2)no1` (configuration not stated) to `c1ncn(CC2CCCCN2Cc2noc(C3CC3)n2)n1` (configuration not stated), the INHIBITION rises from -21.93% to 62.13%.

`CCc1nc(CN2CCCC(NCCn3cncn3)C2)no1` (configuration not stated) gave an INHIBITION of 35.56%.
